# Reference: PubChem BioAssay
# Where “and” joins values, the source holds several entries; their conditions need not be identical. Identical values can stand only once. Some structures have more than one record in an assay (separate samples or runs), and their calls can disagree. Calls of active or inactive are those of the source.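 Rule for the calls, unless noted: active = compounds lowering colon cancer cell viability after pretreatment blocking the GSK3B kinase; inactive = the rest.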
# Tests used:
# [1] = stimulators of nuclear beta-catenin in C2C12, primary screen, imaging, WNT3A-conditioned medium, mouse C2C12, NPC library (AID 1117326; in the data active = nuclear beta-catenin stimulation mostly above about 4.2%, no sharp cut-off; inactive = mostly below about 10%); details: stronger effect = higher value
# [2] = stimulators of insulin release from INS-1E, primary screen, cell-based, 5 mM glucose, NPC library (AID 1117329;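 active = compound raises insulin release from rat beta cells at 5 mM glucose, no numeric limit stated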); details: rat INS-1E insulin secretion, at 10 µM, stronger effect = higher value
# [3] = growth inhibition of GSK3B-pretreated HCT116 cells – cell-based, CellTiter-Glo, 0.2 to 20 µM (AID 1117336); details: HCT116 viability after GSK3B inhibitor, at 20 µM, stronger effect = higher value
# [4] = inhibition of endothelial tube formation, primary screen, imaging, VEGF stimulated, CD31 staining, tube area, NPC library (AID 1117340;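 active = compound that reduces growth-factor-driven endothelial tube area in a mixed cell culture, no cutoff stated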); details: VEGF-stimulated ADSC/ECFC co-culture, at 10 µM, stronger effect = higher value
# [5] = glucagon-like peptide 1 release enhancers, primary assay, NCI-H716 cell line, NPC library (AID 1117341;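 active = compound raises GLP1 secretion from the human gut endocrine cells, with no numeric limit stated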); details: NCI-H716 cells, at 10 µM, stronger effect = higher value
# [6] = HCT116 colon cancer cell growth inhibition, primary screen, CellTiter-Glo luminescence, NPC library (AID 1117342;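 active = compounds that lower survival of HCT116 colon cancer cells in the luminescence readout, no numeric limit stated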); details: at 20 µM (top of the series)
# [7] = CellTiter-Glo luminescent readout of SW480 viability loss, NPC library primary (AID 1117343;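 active = compounds that lower viability of the colon cancer cells in the luminescence readout, with no numeric limit stated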); details: CellTiter-Glo luminescence; at 20 µM (top of the series)
# [8] = decreased DLD-1 cellular survival, CellTiter-Glo luminescent readout, NPC compound collection, primary HTS (AID 1117346;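 active = compounds that lower survival of DLD-1 colon cancer cells in the luminescence readout, no cutoff given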); details: DLD-1 viability, CellTiter-Glo luminescence; at 20 µM (top of the series)
# [9] = molecular target: 6-phosphogluconate dehydrogenase, decarboxylating (Homo sapiens) (UniProt P52209); assay: 6PGD enzyme inhibitors, primary screen, biochemical, human, recombinant enzyme, NADPH absorbance (AID 1159550;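 active = at least 20% inhibition of 6-phosphogluconate dehydrogenase activity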); details: recombinant 6PGD, NADPH absorbance 341 nm; at 10 µM; stronger effect = higher value
# [10] = differential killing of epithelial or mesenchymal cells, primary screen, imaging, PC-3E GFP, TEM4-18 mCherry, co-culture (AID 1345086;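 active = compounds killing one labelled cell type while sparing the other, by normalised counts and ratio limits, not self-fluorescent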;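 for all read-outs here: cells exposed to compound for 72 h before imaging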;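 for red/green cell ratio (normalised): normalised mesenchymal count divided by normalised epithelial count so high means epithelial killing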); details: imaging cell counts, at 1 µM; for red/green cell ratio (normalised): actives lie on both sides, counts scaled to control wells, 1 = unselective
# [11] = sensitizers of A549 cells to miR-34 induction, primary screen, imaging, A549 dox-inducible miR-34, nuclei and caspase counts (AID 1347080;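 active = compounds whose cell count with miR-34 switched on is under 0.7 times the count with it off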); details: A549 miR-34 inducible, Hoechst nuclei count, 48 h
# [12] = survival rescue of mitochondrial mutant cells in low glucose, primary screen, MELAS cybrids, Rieske KO mouse fibroblasts, CellTiter-Glo (AID 1508586;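 active = mean z-score across replicates of 1.96 or higher in either the MELAS or the Rieske mutant cell line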;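 note: z relative to plate mean and SD of compound and empty wells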)
# [13] = molecular target: NAD(+) hydrolase SARM1 (Homo sapiens) (UniProt Q6SZW1); assay: SARM1 TIR NADase inhibitors, cell lysate, NAD-Glo luminescence (AID 1508614;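 active = compound whose remaining NAD level is above about 45 nM, limit read from the data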;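 note: higher remaining NAD means stronger inhibition of SARM1 NADase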); details: SAM-TIR HEK293T lysate NADase, at 1 µM, stronger effect = higher value
# [14] = modulation of C. elegans fzo-1 (AID 1259413; call rule not given here;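 note: fzo-1 mutant C. elegans worms in liquid wells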); details: C. elegans fzo-1 modulator screen, mean read-out; stronger effect = higher value
# [15] = molecular target: Mitogen-activated protein kinase 7 (Homo sapiens) (UniProt Q13164); assay: ERK5 transactivation activators in reporter cells, primary screen, cell-based, HTS (AID 1508626;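 active = luciferase signal above three times the same-plate solvent-only control wells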;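 note: luciferase driven by Gal4-ERK5 fusion binding five Gal4 sites before minimal TATA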); details: HeLa Gal4-ERK5 transactivation, 18 h, at 5 µM, stronger effect = higher value
# F380Y = assay: modulators of BK channel variants, profiling panel, selectivity assay, cell-based, U2OS BacMam, thallium flux, beta subunits (AID 1259406;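 active = thallium flux through the channel raised or lowered by more than 3 SD from vehicle-only wells, actives on both sides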;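 note: initial slope of Thallos dye fluorescence rise after thallium is added; log ratio against the mean of 0.3% DMSO vehicle wells on the same plate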); details: at 30 µM
# F380Y/beta1 = assay: as above; details: at 30 µM
# F380Y/beta2Delta = assay: as above; details: at 30 µM
# [16] = measured here: epithelial PC-3E GFP cell survival
# [17] = measured here: mesenchymal TEM4-18 mCherry cell survival
# [18] = MELAS cybrid survival, CellTiter-Glo 48 h, stronger effect = higher value
# [19] = Rieske KO mouse fibroblast survival, CellTiter-Glo 72 h
# NAD(+) hydrolase SARM1 (Homo sapiens), sequence (Q6SZW1 whole entry, looked up): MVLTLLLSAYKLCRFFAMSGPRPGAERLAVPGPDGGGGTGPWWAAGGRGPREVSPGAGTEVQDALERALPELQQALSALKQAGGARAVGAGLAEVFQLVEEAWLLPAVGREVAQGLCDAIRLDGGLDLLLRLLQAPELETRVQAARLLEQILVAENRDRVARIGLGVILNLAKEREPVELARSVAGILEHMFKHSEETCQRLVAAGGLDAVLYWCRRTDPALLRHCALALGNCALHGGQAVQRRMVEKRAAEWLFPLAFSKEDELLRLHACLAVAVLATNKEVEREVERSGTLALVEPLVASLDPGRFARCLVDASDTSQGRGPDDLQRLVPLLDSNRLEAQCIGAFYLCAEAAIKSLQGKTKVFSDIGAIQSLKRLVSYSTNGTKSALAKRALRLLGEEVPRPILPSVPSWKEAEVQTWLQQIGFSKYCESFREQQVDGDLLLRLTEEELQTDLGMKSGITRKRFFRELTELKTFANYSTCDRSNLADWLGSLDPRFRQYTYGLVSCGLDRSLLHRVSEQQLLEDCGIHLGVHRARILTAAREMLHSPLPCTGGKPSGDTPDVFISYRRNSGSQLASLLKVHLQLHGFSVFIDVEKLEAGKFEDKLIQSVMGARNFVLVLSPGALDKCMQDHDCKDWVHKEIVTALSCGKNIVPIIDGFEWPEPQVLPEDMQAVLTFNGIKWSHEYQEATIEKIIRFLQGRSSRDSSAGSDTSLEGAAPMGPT
# 6-phosphogluconate dehydrogenase, decarboxylating (Homo sapiens), sequence (P52209 whole entry, looked up): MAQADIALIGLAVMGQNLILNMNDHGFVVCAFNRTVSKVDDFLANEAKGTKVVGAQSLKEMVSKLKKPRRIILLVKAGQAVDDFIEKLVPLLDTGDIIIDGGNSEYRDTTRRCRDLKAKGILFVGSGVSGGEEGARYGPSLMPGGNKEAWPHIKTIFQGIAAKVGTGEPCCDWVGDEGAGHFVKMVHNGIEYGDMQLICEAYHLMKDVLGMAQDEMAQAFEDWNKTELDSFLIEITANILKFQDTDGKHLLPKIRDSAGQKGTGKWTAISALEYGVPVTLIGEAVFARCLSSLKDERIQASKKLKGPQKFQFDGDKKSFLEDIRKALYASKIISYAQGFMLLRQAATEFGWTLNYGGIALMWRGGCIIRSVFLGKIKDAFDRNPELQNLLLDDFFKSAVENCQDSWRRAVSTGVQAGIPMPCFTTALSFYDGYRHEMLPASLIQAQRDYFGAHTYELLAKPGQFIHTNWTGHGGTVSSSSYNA
# Mitogen-activated protein kinase 7 (Homo sapiens), sequence (Q13164 whole entry, looked up, the tested form may be a part): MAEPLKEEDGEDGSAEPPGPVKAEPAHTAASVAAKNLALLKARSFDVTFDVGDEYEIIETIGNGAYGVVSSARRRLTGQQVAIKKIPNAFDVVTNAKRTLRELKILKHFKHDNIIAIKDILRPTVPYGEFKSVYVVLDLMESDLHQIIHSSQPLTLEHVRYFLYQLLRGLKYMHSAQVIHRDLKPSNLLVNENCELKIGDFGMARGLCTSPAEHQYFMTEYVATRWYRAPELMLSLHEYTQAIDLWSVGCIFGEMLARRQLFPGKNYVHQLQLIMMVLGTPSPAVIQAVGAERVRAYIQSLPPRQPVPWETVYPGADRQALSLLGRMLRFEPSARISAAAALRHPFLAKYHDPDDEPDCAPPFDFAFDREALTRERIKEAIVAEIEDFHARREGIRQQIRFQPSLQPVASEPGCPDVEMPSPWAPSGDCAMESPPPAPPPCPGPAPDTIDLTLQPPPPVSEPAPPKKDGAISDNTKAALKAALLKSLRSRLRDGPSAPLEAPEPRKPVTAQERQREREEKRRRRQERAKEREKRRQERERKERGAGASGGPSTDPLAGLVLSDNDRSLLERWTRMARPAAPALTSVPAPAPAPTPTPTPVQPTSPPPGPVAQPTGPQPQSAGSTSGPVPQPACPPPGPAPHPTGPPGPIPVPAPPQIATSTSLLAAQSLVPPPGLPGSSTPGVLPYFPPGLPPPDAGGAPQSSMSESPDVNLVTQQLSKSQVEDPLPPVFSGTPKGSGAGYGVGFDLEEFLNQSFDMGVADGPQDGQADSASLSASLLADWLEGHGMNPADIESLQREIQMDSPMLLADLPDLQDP
structure (smiles),measurement,setting,value
CCCCC/C(C=O)=C\c1ccccc1,nuclear beta-catenin stimulation,[1]; at 10 µM,0.8% (inactive)
same,nuclear beta-catenin stimulation,"[1]; stimulation, at 2 µM",4.5%
same,insulin secretion stimulation,[2],1% (inactive)
same,viability decrease,[3],-20.6% (inactive)
same,tube area decrease,[4],30.3% (inactive)
same,GLP1 secretion stimulation,[5],0.1% (inactive)
same,inhibition of viability,[6],1.1% (inactive)
same,viability decrease (inhibition),[7],12.8% (inactive)
same,viability decrease (inhibition),[8],-11.3% (inactive)
N=C(N)c1ccc(OCCCCCOc2ccc(C(=N)N)cc2)cc1,nuclear beta-catenin stimulation,[1]; at 10 µM,-0.7% (inactive)
same,nuclear beta-catenin stimulation,"[1]; stimulation, at 2 µM",1.1%
same,insulin secretion stimulation,[2],2.3% (inactive)
same,viability decrease,[3],0.4% (inactive)
same,tube area decrease,[4],43.4% (active)
same,GLP1 secretion stimulation,[5],-3.5% (inactive)
same,inhibition of viability,[6],12.5% (inactive)
same,viability decrease (inhibition),[7],60.9% (active)
same,viability decrease (inhibition),[8],55.1% (active)
same,inhibition,[9],12.1% (inactive)
same,red/green cell ratio (normalised),[10],0.75 (inactive)
same,normalised cell number,[10]; [16],1.05
same,normalised cell number,[10]; [17],0.79
same,fold change,"[11]; stronger effect = lower value, cell number ratio, induced over uninduced",0.873 (inactive) and 0.95 (inactive) and 1.08 (inactive)
same,fold change,[11]; measured here: relative caspase fold change +Dox/-Dox,1.42 and 0.678 and 1.37
same,cell count,"[11]; measured here: total cells with miR-34 induction, stronger effect = lower value",4130 and 4260 and 6460
same,cell count,[11]; measured here: total cells without miR-34 induction,4730 and 4480 and 6000
same,z-score,[12]; [18],6.07 (active) and -3.61 (inactive) and 2.69 (active)
same,z-score,[12]; [19],6.42 and -2.57 and -1.21
same,remaining NAD,[13],10 nM (inactive)
CC(C)C(=O)Nc1cccc(C(F)(F)F)c1,nuclear beta-catenin stimulation,[1]; at 10 µM,1% (inactive)
same,nuclear beta-catenin stimulation,"[1]; stimulation, at 2 µM",1.2%
same,insulin secretion stimulation,[2],2.1% (inactive)
same,viability decrease,[3],9.3% (inactive)
same,tube area decrease,[4],-5.2% (inactive)
same,GLP1 secretion stimulation,[5],4.8% (inactive)
same,inhibition of viability,[6],0.9% (inactive)
same,viability decrease (inhibition),[7],-24.6% (inactive)
same,viability decrease (inhibition),[8],-1% (inactive)
CN(C)CCCN1c2ccccc2CCc2ccc(Cl)cc21,nuclear beta-catenin stimulation,[1]; at 10 µM,2.9% (inactive)
same,nuclear beta-catenin stimulation,"[1]; stimulation, at 2 µM",2.5%
same,insulin secretion stimulation,[2],5.4% (inactive)
same,viability decrease,[3],-53% (inactive)
same,tube area decrease,[4],23.1% (inactive)
same,GLP1 secretion stimulation,[5],13.3% (inactive)
same,inhibition of viability,[6],67.4% (active)
same,viability decrease (inhibition),[7],61.1% (active)
same,viability decrease (inhibition),[8],61.8% (active)
same,inhibition,[9],13.8% (inactive)
same,mean signal,[14],222 (inactive)
same,red/green cell ratio (normalised),[10],1.09 (inactive)
same,normalised cell number,[10]; [16],0.96
same,normalised cell number,[10]; [17],1.05
same,z-score,[12]; [18],-0.661 (inactive) and 0.117 (inactive)
same,z-score,[12]; [19],-0.587 and 0.253
same,remaining NAD,[13],10 nM (inactive)
same,luciferase signal,[15],32 AU (inactive)
same,log fold change Tl+ flux,F380Y,-0.0375 (inactive)
same,log fold change Tl+ flux,F380Y/beta1,-0.109 (inactive)
same,log fold change Tl+ flux,F380Y/beta2Delta,-0.0656 (inactive)
NC(N)=NN=C(/C=C/c1ccc([N+](=O)[O-])o1)/C=C/c1ccc([N+](=O)[O-])o1,nuclear beta-catenin stimulation,[1]; at 10 µM,-3% (active)
same,nuclear beta-catenin stimulation,"[1]; stimulation, at 2 µM",56.2%
same,insulin secretion stimulation,[2],6% (inactive)
same,viability decrease,[3],99.3% (active)
same,tube area decrease,[4],38.8% (active)
same,GLP1 secretion stimulation,[5],-3% (inactive)
same,inhibition of viability,[6],99.5% (active)
same,viability decrease (inhibition),[7],102% (active)
same,viability decrease (inhibition),[8],96% (active)
CC(=O)OC(C)OC(=O)C(C)c1ccc(-c2ccccc2)c(F)c1 (configuration not stated),nuclear beta-catenin stimulation,[1]; at 10 µM,3.1% (inactive)
same,nuclear beta-catenin stimulation,"[1]; stimulation, at 2 µM",0.3%
same,insulin secretion stimulation,[2],0.5% (inactive)
same,viability decrease,[3],-2.95% (inactive)
same,tube area decrease,[4],-36.8% (inactive)
same,GLP1 secretion stimulation,[5],-1.1% (inactive)
same,inhibition of viability,[6],8.9% (inactive)
same,viability decrease (inhibition),[7],4.6% (inactive)
same,viability decrease (inhibition),[8],-3.05% (inactive)
